In PubChem BioAssay (NCATS):
Inconclusive results are not listed. Unmarked numbers belong to inactive results. Active and inactive are the calls of the source. The call rests on the fitted dose curve; in most records, active means well fitted curve in the direction sought with a large enough effect; inconclusive means small, poorly fitted or top-dose-only effect, or another doubt; inactive means no such curve, though single readings can be large; an effect the other way counts as inactive or inconclusive.

These molecules were tested on Zika virus NS2B-NS3 protease (assay: Primary screen GU AMC qHTS for Zika virus inhibitors (AID 1347154;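 further: 0% = no-inhibitor control and -100% = no-enzyme control; nearly all actives have a fitted effect of over 70% in size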)). Conditions: Zika NS2B-NS3 unlinked protease, AMC fluorogenic substrate; series mostly up to 54.1 µM; activity change, negative = inhibition: at the top concentration.
How it was run: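 Unlinked Zika NS2B hydrophilic domain/NS3 protease domain noncovalent complex (25 nM final) in 10 mM Tris-HCl pH 8.0, 0.01% Tween 20, with AMC peptide substrate. Fluorescence (ex 340, em 450 nm) change over 15 min, room temperature; percent inhibition fitted to 4-parameter Hill equation.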

Compound | activity change, negative = inhibition | Potency
O=C1OCCN1/N=C/c1ccc([N+](=O)[O-])o1 | -7.89% | –
Cc1ccc(C(=O)C(C)CN2CCCCC2)cc1 (stereo not drawn) | -1.7% | –
CCCCN1CCCC1C(=O)Nc1c(C)cc(C)cc1C (stereo not drawn) | -2.77% | –
COC(=O)C1=C(C)NC(C)=C(C(=O)O[C@@H]2CCCN(Cc3ccccc3)C2)[C@@H]1c1cccc([N+](=O)[O-])c1 | -13.5% | –
COc1ccc(CN2CCN(C(c3ccc(F)cc3)c3ccc(F)cc3)CC2)c(OC)c1OC | -6.78% | –
CC(=O)O[C@]1(C(C)=O)CC[C@H]2[C@@H]3C[C@H](C)C4=CC(=O)CC[C@]4(C)[C@H]3CC[C@@]21C | -7.88% | –
C[C@]12CC[C@@H]3c4ccc(O)cc4CC[C@H]3[C@@H]1CC[C@@H]2O | – | inactive
CN1C(CCl)Nc2cc(Cl)c(S(N)(=O)=O)cc2S1(=O)=O (stereo not drawn) | 3.59% | –
O=C1OC(c2ccc(O)cc2)(c2ccc(O)cc2)c2ccccc21 | -0.162% | –
CCCCS(=O)(=O)N[C@@H](Cc1ccc(OCCCCC2CCNCC2)cc1)C(=O)O | 4.52% | –
CC(Cc1ccccc1)(NC(=O)CN)c1ccccc1 (stereo not drawn) | – | inactive
O=c1[nH]c(=O)n([C@H]2CCCO2)cc1F | 6.61% | –
Cc1ccc(Nc2c(F)cccc2Cl)c(CC(=O)O)c1 | -3.72% | –
COc1cccc(CCc2ccccc2OCC(CN(C)C)OC(=O)CCC(=O)O)c1 (stereo not drawn) | 1.06% | –
COc1cc(N)c(Cl)cc1C(=O)NC1CCN(CCCOc2ccc(F)cc2)CC1OC (stereo not drawn) | 3.37% | –
CC(C)(C)NC(=O)[C@@H]1CN(Cc2cccnc2)CCN1C[C@@H](O)C[C@@H](Cc1ccccc1)C(=O)N[C@H]1c2ccccc2C[C@H]1O | -0.693% | –
Cc1nc2n(c(=O)c1CCN1CCC(c3noc4cc(F)ccc34)CC1)CCC[C@H]2O | 2% [at 25.8 µM] | –
CCCCCCCCCCCCCCCC[N+](C)(C)CC | -19.7% | –
Cc1ccccc1C(=O)Nc1ccc(C(=O)N2CCCC(N(C)C)c3ccccc32)cc1 (stereo not drawn) | -0.718% | –
CN(C)CCCOc1nn(Cc2ccccc2)c2ccccc12 | -20% | –
CC1(C)O[C@@H]2C[C@H]3[C@@H]4C[C@H](F)C5=CC(=O)C=C[C@]5(C)[C@H]4[C@@H](O)C[C@]3(C)[C@]2(C(=O)CO)O1 | -1.9% | –
CN1CCN(C(c2ccccc2)c2ccccc2)CC1 | 1.75% | –
O=C(OCCOCCO)c1ccccc1Nc1cccc(C(F)(F)F)c1 | -16.9% | –
OC[C@H]1O[C@H](O[C@]2(CCl)O[C@H](CCl)[C@@H](O)[C@@H]2O)[C@H](O)[C@@H](O)[C@H]1Cl | -6.73% | –
CN1[C@@H]2CC[C@H]1CC(OC(=O)c1c[nH]c3ccccc13)C2 (stereo partly drawn) | – | inactive
OCc1ccccc1O | -2.78% | –
NCCCC[C@H](N[C@@H](CCc1ccccc1)C(=O)O)C(=O)N1CCC[C@H]1C(=O)O | 0.277% | –
COc1ccc(CCN2CCC(Nc3nc4ccccc4n3Cc3ccc(F)cc3)CC2)cc1 | -5.8% | –

The molecules below were run on Zika virus NS2B-NS3 protease (unlinked complex) (assay: Primary screen GU Rhodamine qHTS for Zika virus inhibitors: Unlinked NS2B-NS3 protease assay (AID 1347159; further: on the % scale 0 is the no-effect control and ±100 the full control effect; nearly all actives have a fitted effect of over 60% in size)). Conditions: Recombinant ZIKV NS2B-NS3 protease, Rhodamine110 substrate fluorescence; series mostly up to 107 µM; activity change, negative = inhibition: at the top concentration.
How it was run: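 Compounds, tested up to 114 microM, were incubated for 15 minutes with 25 nM unlinked NS2B-NS3 protease at pH 8.0. Cleavage of 1.5 microM Rhodamine110 substrate was then followed by fluorescence for 15 minutes.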

Compound | activity change, negative = inhibition [%]
Cc1ccc(C(=O)C(C)CN2CCCCC2)cc1 (stereo not drawn) | 3.5
NC(=NCCCCCCN=C(N)/N=C(\N)Nc1ccc(Cl)cc1)/N=C(\N)Nc1ccc(Cl)cc1 | 26.5
COC(=O)C1=C(C)NC(C)=C(C(=O)O[C@@H]2CCCN(Cc3ccccc3)C2)[C@@H]1c1cccc([N+](=O)[O-])c1 | 40.3
C#C[C@]1(OC(C)=O)CC[C@H]2[C@@H]3CCC4=C[C@@H](OC(C)=O)CC[C@@H]4[C@H]3CC[C@@]21C | -19
COc1ccc(CN2CCN(C(c3ccc(F)cc3)c3ccc(F)cc3)CC2)c(OC)c1OC | 75.9
CC(=O)O[C@]1(C(C)=O)CC[C@H]2[C@@H]3C[C@H](C)C4=CC(=O)CC[C@]4(C)[C@H]3CC[C@@]21C | -10.9
CN1C(CCl)Nc2cc(Cl)c(S(N)(=O)=O)cc2S1(=O)=O (stereo not drawn) | -19
CCCCS(=O)(=O)N[C@@H](Cc1ccc(OCCCCC2CCNCC2)cc1)C(=O)O | -5.86
O=c1[nH]c(=O)n([C@H]2CCCO2)cc1F | 10.2
Cc1ccc(Nc2c(F)cccc2Cl)c(CC(=O)O)c1 | -15.5
CC(C)(C)NC(=O)[C@@H]1CN(Cc2cccnc2)CCN1C[C@@H](O)C[C@@H](Cc1ccccc1)C(=O)N[C@H]1c2ccccc2C[C@H]1O | 22.3
Cc1nc2n(c(=O)c1CCN1CCC(c3noc4cc(F)ccc34)CC1)CCC[C@H]2O | 9.67
Cc1ccccc1C(=O)Nc1ccc(C(=O)N2CCCC(N(C)C)c3ccccc32)cc1 (stereo not drawn) | 5
CN(C)CCCOc1nn(Cc2ccccc2)c2ccccc12 | 89.3
COC(=O)CCc1ccc(OCC(O)CNC(C)C)cc1 (stereo not drawn) | 25
CN1CCN(C(c2ccccc2)c2ccccc2)CC1 | 70.8
O=C(OCCOCCO)c1ccccc1Nc1cccc(C(F)(F)F)c1 | 0
OC[C@H]1O[C@H](O[C@]2(CCl)O[C@H](CCl)[C@@H](O)[C@@H]2O)[C@H](O)[C@@H](O)[C@H]1Cl | 7.78
CN1[C@@H]2CC[C@H]1CC(OC(=O)c1c[nH]c3ccccc13)C2 (stereo partly drawn) | 15
CC(C)n1nc(-c2cc3cc(O)ccc3[nH]2)c2c(N)ncnc21 | -0.422
